Experiment [1] can be described thus: MultiTox-Fluor Cytotoxicity Assay - LYMP1-001 - Dead Cells (AID 946). Summed up:
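Cytotoxicity as increased dead-cell protease fluorescence (bis-AAF-R110, 485/520 nm), read 60 min after MultiTox-Fluor reagent. Human lymphoblastoid line exposed 16 h; Hill-fitted AC50, with DMSO as 0% and 15 uM tetraoctylammonium bromide as 100%.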

Experiment [2] in a line: Cell Viability - LYMP1-002 - Assay at 16 hr (AID 948). A digest of the protocol: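 ATP luminescence (CellTiter-Glo) was measured after 16 hr compound exposure at 37 C of 2500 lymphoblastoid LYMP1-002 cells per well. Concentration-response curves were fitted with the Hill equation to give AC50.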
Experiment [3] is described as follows: MultiTox-Fluor Cytotoxicity Assay - LYMP1-002 - Live Cells (AID 955).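 Note: cells exposed to compound for 16 hours.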 Summed up: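 In this qHTS viability format, lymphoblastoid cells (LYMP1-002, human) received compound for 16 hr at 37 C. Fluorogenic GF-AFC cleavage by viable cells was detected at 405/510 nm after 1 h at room temperature.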
A short description of experiment [4]: MultiTox-Fluor Cytotoxicity Assay - LYMP1-002 - Dead Cells (AID 960). Note: nearly all actives have a fitted effect of over 60% in size. Summed up:
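Concentration-dependent increases in membrane-leaked protease activity are quantified in LYMP1-002 cells after 16 hr treatment; values are normalized against DMSO and tetraoctylammonium bromide (15 uM) controls and AC50 derived by Hill modeling.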

A short description of experiment [5]: MultiTox-Fluor Cytotoxicity Assay - LYMP1-003 - Dead Cells (AID 961). Note: nearly all actives have a fitted effect of over 70% in size. Summed up:
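Dead-cell protease release, detected as bis-AAF-R110 fluorescence at 485/520 nm, was measured in LYMP1-003 cells after 16 h compound treatment at 37 C. AC50 values came from Hill-modeled qHTS curves normalized to DMSO (0%) and 15 uM tetraoctylammonium bromide (100%).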

A short description of experiment [6]: MultiTox-Fluor Cytotoxicity Assay - LYMP1-003 - Live Cells (AID 962).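 Note: cells exposed to compound for 16 hours at 37 °C; cytotoxic hits lower the live-cell protease signal.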 A digest of the protocol:
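Human lymphoblastoid line LYMP1-003 in complete culture medium, treated 16 hr with titrated compounds. Viable cells quantified via cell-permeant GF-AFC substrate fluorescence; AC50 derived by Hill fitting.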

The nature of experiment [7]: Cell Viability - LYMP1-003 - Assay at 40 hr (AID 964). Note: series mostly up to about 92 µM; nearly all actives have a fitted effect of over 60% in size. A digest of the protocol: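 Acute toxicity is scored as a concentration-dependent loss of intracellular ATP in LYMP1-003 cells (2500/well, complete medium) after 40 hr at 37 C, measured by CellTiter-Glo luminescence; AC50 values derive from standard Hill modelling.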
The nature of experiment [8]: Cell Viability - LYMP2-004 (AID 966). Note: nearly all actives have a fitted effect of over 65% in size. Note: potency is the fitted concentration of half-maximal effect. Summed up:
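Viable-cell number estimated from ATP luminescence (CellTiter-Glo) in 2500 human lymphoblastoid cells/well after 24 hr at 37 C with compound. AC50 fitted to the standard Hill equation.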

A short description of experiment [9]: Cell Viability - LYMP2-005 (AID 967). Note: series mostly up to about 92 µM. A digest of the protocol:
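LYMP2-005 human lymphoblastoid cells (2500/well) were treated with compounds for 24 h at 37 C. Intracellular ATP was then measured by CellTiter-Glo luminescence after 30 min at room temperature. AC50 values came from Hill-equation fits of qHTS concentration-response data.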

A short description of experiment [10]: Cell Viability - LYMP2-011 (AID 969). Note: nearly all actives have a fitted effect of over 60% in size. Summed up: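 Cells seeded at 2500 per well rest 5 hr before compound addition, then incubate 24 hr at 37 C. CellTiter-Glo reagent is added for 30 min at room temperature before luminescence detection.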
Experiment [11] in a line: Cell Viability - LYMP2-013 (AID 970). Note: nearly all actives have a fitted effect of over 55% in size. Note: potency is the fitted concentration of half-maximal effect. A digest of the protocol:
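In complete culture medium, human lymphoblastoid cells were dosed for 24 hr at 37 C, with tetraoctylammonium bromide (6.4pM to 92 uM) as positive control. Viability reflects luciferase-based ATP signal; AC50 derived from concentration-response curves.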

The nature of experiment [12]: Cell Viability - LYMP2-015 (AID 971). Note: nearly all actives have a fitted effect of over 55% in size. Summed up: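 AC50 values reflect Hill-model fits of ATP-based luminescence (CellTiter-Glo) from a human lymphoblastoid line, 2500 cells/well, treated 24 hr at 37 C.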
Experiment [13] can be described thus: Cell Viability - LYMP2-017 (AID 972).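 Note: series mostly up to about 92 µM; cells exposed to compound for 24 hours at 37 °C; nearly all actives have a fitted effect of over 55% in size.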 Summed up: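 In this qHTS format, lymphoblastoid cells in complete medium receive test compound for a day at 37 C before ATP content is quantified by luciferase luminescence. Reported AC50 figures come from standard Hill-equation curve fitting.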
Experiment [14] in a line: Cell Viability - LYMP2-019 (AID 973). Note: nearly all actives have a fitted effect of over 55% in size. Note: potency is the fitted concentration of half-maximal effect. A digest of the protocol: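 AC50 values come from Hill-equation modelling of qHTS concentration-response curves, where viability is measured as luciferase-based ATP luminescence in the lymphoblastoid line after 24 hr compound exposure in complete culture medium.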
A short description of experiment [15]: Cell Viability - LYMP2-021 (AID 974). Note: potency is the fitted concentration of half-maximal effect. A digest of the protocol: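 In qHTS format, compounds are tested against 2500 lymphoblastoid cells per well for 24 h; viable cell number is inferred from ATP-driven luciferase light, and Hill-equation fitting yields AC50 values.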
The nature of experiment [16]: Cell Viability - LYMP2-023 (AID 975). Summed up: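 In this qHTS, ATP-based luciferase luminescence (CellTiter-Glo) is quantified in human lymphoblastoid cells after 24 hr compound treatment at 37 C; tetraoctylammonium bromide serves as positive control. Concentration-response curves are Hill-fitted to give AC50.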
A short description of experiment [17]: MultiTox-Fluor Cytotoxicity Assay - LYMP1-001 - Live Cells (AID 947).
Experiment [18] in a line: Cell Viability - LYMP1-003 - Assay at 24 hr (AID 963). A digest of the protocol: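 The lymphoblastoid line was treated with titrated compounds for 24 hours, and viable cell number estimated from luciferase-based ATP luminescence.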
Experiment [19] is described as follows: Cell Viability - LYMP2-003 (AID 965).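 Note: cells exposed to compounds for 24 h before reading; nearly all actives have a fitted effect of over 50% in size.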 A digest of the protocol: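 CellTiter-Glo luminescence quantified ATP loss after 24 h compound treatment of LYMP2-003 lymphoblastoid cells at 37 C. Titration series were fitted with the standard Hill equation to give AC50.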
Experiment [20] can be described thus: Cell Viability - LYMP2-009 (AID 968). Note: nearly all actives have a fitted effect of over 55% in size. Note: potency is the fitted concentration of half-maximal effect.

Inconclusive results are not listed. Active and inactive are the calls of the source. Calls come from the whole dose curve; as a rule, active = well fitted curve in the direction sought with a large enough effect; inconclusive = small, poorly fitted or top-dose-only effect, or another doubt; inactive = no such curve, though single readings can be large; an effect the other way counts as inactive or inconclusive.

Drawing on PubChem BioAssay (NCATS), this text covers outcome and Potency for nine compounds.

Take `C=CCCCCCC`: the result in [1], in [2], in experiment [3], in experiment [4] and in [9] was inactive. The Potency result in [5], in experiment [6], in experiment [7], in experiment [8], in [10] and in [11] was “inactive” throughout. Also, the Potency entry in experiment [12], in experiment [13], in experiment [14], in experiment [15] and in [16] was “inactive” each time.
On to `CC(C)Cc1nccs1`, for which the compound was classed as inactive in experiment [17], in experiment [2], in [3], in experiment [4] and in [9]. In addition, the Potency result in experiment [5], in experiment [6], in experiment [18], in [7], in experiment [19] and in experiment [8] was “inactive” in each case. The Potency result in experiment [20], in experiment [10], in experiment [11], in experiment [12], in experiment [13] and in [14] was “inactive” in each case. For the same compound, the Potency entry in experiment [15] and in experiment [16] was “inactive” each time.
For `C=C(C)C(=O)OCCCCCCCCCC`, the call in experiment [1], in [2], in experiment [3], in experiment [4] and in experiment [9] was inactive. Moreover, the Potency entry in experiment [5], in [6], in [18], in [19], in [20] and in experiment [12] was “inactive” throughout. Moreover, the Potency entry in experiment [13], in experiment [14], in [15] and in experiment [16] was “inactive” each time.
On to `CC1CCCO1` (centres undefined), for which the call in experiment [17], in [2], in experiment [3], in [4] and in experiment [9] was inactive. In addition, the Potency result in experiment [5], in [6], in experiment [18], in experiment [7], in experiment [19] and in experiment [8] was “inactive” in each case. For the same compound, the Potency entry in experiment [20], in [10], in experiment [11], in experiment [12], in [13] and in experiment [14] was “inactive” in each case. The Potency result in [15] and in experiment [16] was “inactive” in each case.
As for `CC(C)(c1cc(Br)c(OCC(Br)CBr)c(Br)c1)c1cc(Br)c(OCC(Br)CBr)c(Br)c1` (centres undefined), the call in experiment [1], in [2], in experiment [3], in [4] and in experiment [9] was inactive. In addition, the Potency result in experiment [5], in experiment [6], in experiment [7], in experiment [19], in experiment [8] and in experiment [20] was “inactive” each time. In addition, the Potency result in experiment [10], in [11], in experiment [12], in experiment [13], in [14] and in [16] was “inactive” in each case.
As for `NC(=O)CCCCC(N)=O`, the outcome in [1], in [2], in [3], in experiment [4] and in experiment [9] was inactive. Further, the Potency entry in experiment [6], in experiment [18], in experiment [7], in [19], in experiment [8] and in experiment [20] was “inactive” throughout. For the same compound, the Potency result in experiment [10], in experiment [11], in experiment [12], in [13], in experiment [14] and in experiment [15] was “inactive” throughout. Also, the Potency result in experiment [16] is “inactive”.
As for `O=C1OC(=O)c2c(Cl)c(Cl)c(Cl)c(Cl)c21`, the outcome in [1], in experiment [2] and in experiment [9] was inactive. Further, the Potency entry in experiment [5], in [6], in [18], in experiment [7], in [19] and in [20] was “inactive” throughout. Further, the Potency entry in experiment [10], in [11], in [12], in experiment [13], in experiment [14] and in experiment [15] was “inactive” in each case.
Take `FB(F)F`: the outcome in experiment [1], in experiment [2], in experiment [3], in experiment [4] and in experiment [9] was inactive. Also, the Potency result in experiment [5], in experiment [6], in experiment [7], in [19], in [8] and in experiment [20] was “inactive” each time. Also, the Potency result in [10], in experiment [11], in [12], in [13], in [14] and in experiment [15] was “inactive” each time. Moreover, the Potency entry in [16] was “inactive”.
Turning to `O=Nc1ccc(NO)cc1`, the result in [1], in experiment [2], in experiment [3] and in [4] was inactive. The Potency result in [5], in experiment [18] and in [16] was “inactive” throughout. For the same compound, the Potency in [8], in experiment [20], in experiment [11], in experiment [14] and in experiment [15] was 50.1 µM (active) each time.
